Measurements reported in PubChem BioAssay AID1159580 (chemical genetic matrix, 2015).
The campaign covered roughly 5,500 compounds. About 2,000 (36%) were called active. Not shown: some 18% with an inconclusive outcome. Rule as the data show it: active = normalized growth mostly below about 0.91 (no sharp cut-off); inconclusive = no clear call, values can overlap the other calls; inactive = mostly above about 0.92. This is one part of the list.

Assay: chemical genetic growth profiling, strain panel (AID 1159580);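 also: tested at 20 µM; growth read once vehicle control cultures reached saturation at 30 °C; 1 = growth at the plate median or of vehicle wells; lower values mean less growth of the strain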
Settings: growth OD

Measured: normalized growth

CCCCC1=NC2(CCCC2)C(=O)N1Cc1ccc(-c2ccccc2-c2nn[nH]n2)cc1
inactive: S. cerevisiae deletion strains, locus YKL009W, strain mrt4, stronger effect = lower value 0.952 | S. cerevisiae deletion strains, locus YKL068W, stronger effect = lower value 0.98 | S. cerevisiae deletion strains, locus YKL085W, strain MDH1 (second series), stronger effect = lower value 0.986 | S. cerevisiae deletion strains, locus YKL085W, strain MDH1, stronger effect = lower value 0.986 | S. cerevisiae deletion strains, locus YKL160W, strain elf1, stronger effect = lower value 1.01 | S. cerevisiae deletion strains, locus YKL190W, strain CNB1, stronger effect = lower value 0.986 | S. cerevisiae deletion strains, locus YKR001C, strain vps1, stronger effect = lower value 0.996 | S. cerevisiae deletion strains, locus YKR026C, strain gcn3, stronger effect = lower value 1.01 | S. cerevisiae deletion strains, locus YKR091W, strain srl3, stronger effect = lower value 1.02 | S. cerevisiae deletion strains, locus YLL001W, strain dnm1, stronger effect = lower value 1.01 | S. cerevisiae deletion strains, locus YLL026W, stronger effect = lower value 1.02 | S. cerevisiae deletion strains, locus YLL041C, strain sdh2, stronger effect = lower value 1.01 | S. cerevisiae deletion strains, locus YLR027C, strain aat2, stronger effect = lower value 0.999 | S. cerevisiae deletion strains, locus YLR039C, strain RIC1, stronger effect = lower value 0.969 | S. cerevisiae deletion strains, locus YLR058C, strain SHM2, stronger effect = lower value 0.964 | S. cerevisiae deletion strains, locus YLR102C, strain apc9, stronger effect = lower value 0.981 | S. cerevisiae deletion strains, locus YLR113W, strain HOG1, stronger effect = lower value 1.02 | S. cerevisiae deletion strains, locus YLR221C, strain rsa3, stronger effect = lower value 1.01 | S. cerevisiae deletion strains, locus YLR258W, strain gsy2, stronger effect = lower value 1.02 | S. cerevisiae deletion strains, locus YLR262C, strain YPT6 (second series), stronger effect = lower value 1.04 | S. cerevisiae deletion strains, locus YLR262C, strain YPT6, stronger effect = lower value 0.947 | S. cerevisiae deletion strains, locus YLR268W, strain sec22, stronger effect = lower value 1.09 | S. cerevisiae deletion strains, locus YLR320W, strain mms22, stronger effect = lower value 1.02 | S. cerevisiae deletion strains, locus YLR330W, strain CHS5, stronger effect = lower value 0.987 | S. cerevisiae deletion strains, locus YLR342W, strain FKS1 (second series), stronger effect = lower value 0.96 | S. cerevisiae deletion strains, locus YLR342W, strain FKS1, stronger effect = lower value 1.02 | S. cerevisiae deletion strains, locus YLR357W, strain rsc2, stronger effect = lower value 1.01 | S. cerevisiae deletion strains, locus YLR370C, strain arc18, stronger effect = lower value 1.01 | S. cerevisiae deletion strains, locus YLR371W, strain rom2, stronger effect = lower value 0.972 | S. cerevisiae deletion strains, locus YLR384C, strain iki3, stronger effect = lower value 1 | S. cerevisiae deletion strains, locus YLR418C, strain cdc73, stronger effect = lower value 0.993 | S. cerevisiae deletion strains, locus YML016C, strain PPZ1, stronger effect = lower value 0.984 | S. cerevisiae deletion strains, locus YML032C, strain rad52, stronger effect = lower value 1.02 | S. cerevisiae deletion strains, locus YML120C, strain ndi1, stronger effect = lower value 0.997 | S. cerevisiae deletion strains, locus YML124C, strain tub3, stronger effect = lower value 0.977 | S. cerevisiae deletion strains, locus YMR058W, strain fet3, stronger effect = lower value 1 | S. cerevisiae deletion strains, locus YMR078C, strain ctf18, stronger effect = lower value 0.991 | S. cerevisiae deletion strains, locus YMR125W, strain sto1, stronger effect = lower value 1.01 | S. cerevisiae deletion strains, locus YMR129W, stronger effect = lower value 1.01 | S. cerevisiae deletion strains, locus YMR205C, strain PFK2, stronger effect = lower value 1.03 | S. cerevisiae deletion strains, locus YMR223W, strain ubp8, stronger effect = lower value 0.957 | S. cerevisiae deletion strains, locus YMR231W, strain pep5, stronger effect = lower value 1.02 | S. cerevisiae deletion strains, locus YMR263W, strain SAP30, stronger effect = lower value 0.998 | S. cerevisiae deletion strains, locus YMR307W, strain GAS1, stronger effect = lower value 0.964 | S. cerevisiae deletion strains, locus YNL067W, strain RPL9B, stronger effect = lower value 1.04 | S. cerevisiae deletion strains, locus YNL071W, strain lat1, stronger effect = lower value 1 | S. cerevisiae deletion strains, locus YNL128W, strain TEP1, stronger effect = lower value 0.968 | S. cerevisiae deletion strains, locus YNL153C, strain GIM3, stronger effect = lower value 1.03 | S. cerevisiae deletion strains, locus YNL183C, strain NPR1, stronger effect = lower value 0.966 | S. cerevisiae deletion strains, locus YNL209W, strain ssb2, stronger effect = lower value 1.01 | S. cerevisiae deletion strains, locus YNL233W, strain BNI4, stronger effect = lower value 1.04 | S. cerevisiae deletion strains, locus YNL248C, strain rpa49, stronger effect = lower value 1.04 | S. cerevisiae deletion strains, locus YNL250W, strain rad50, stronger effect = lower value 0.978 | S. cerevisiae deletion strains, locus YNL271C, strain bni1, stronger effect = lower value 1 | S. cerevisiae deletion strains, locus YNL298W, strain CLA4, stronger effect = lower value 0.971 | S. cerevisiae deletion strains, locus YNL307C, strain MCK1, stronger effect = lower value 0.99 | S. cerevisiae deletion strains, locus YNL322C, strain KRE1 (second series), stronger effect = lower value 1.03 | S. cerevisiae deletion strains, locus YNL322C, strain KRE1, stronger effect = lower value 0.986 | S. cerevisiae deletion strains, locus YNR049C, strain mso1, stronger effect = lower value 1 | S. cerevisiae deletion strains, locus YNR052C, strain pop2, stronger effect = lower value 0.999 | S. cerevisiae deletion strains, locus YOL006C, strain TOP1, stronger effect = lower value 1.1 | S. cerevisiae deletion strains, locus YOL012C, strain htz1 0.917 | S. cerevisiae deletion strains, locus YOL147C, strain pex11, stronger effect = lower value 0.992 | S. cerevisiae deletion strains, locus YOR001W, strain rrp6, stronger effect = lower value 1.01 | S. cerevisiae deletion strains, locus YOR061W, strain CKA2, stronger effect = lower value 0.97 | S. cerevisiae deletion strains, locus YOR069W, strain VPS5, stronger effect = lower value 0.991 | S. cerevisiae deletion strains, locus YOR070C, strain gyp1, stronger effect = lower value 1.01 | S. cerevisiae deletion strains, locus YOR080W, strain dia2, stronger effect = lower value 1 | S. cerevisiae deletion strains, locus YOR083W, strain WHI5, stronger effect = lower value 1.03 | S. cerevisiae deletion strains, locus YOR106W, strain vam3, stronger effect = lower value 1.02 | S. cerevisiae deletion strains, locus YOR136W, strain idh2, stronger effect = lower value 0.967 | S. cerevisiae deletion strains, locus YOR144C, strain elg1, stronger effect = lower value 0.987 | S. cerevisiae deletion strains, locus YOR184W, strain ser1, stronger effect = lower value 0.979 | S. cerevisiae deletion strains, locus YOR231W, strain MKK1, stronger effect = lower value 0.981 | S. cerevisiae deletion strains, locus YOR265W, strain rbl2, stronger effect = lower value 1.01 | S. cerevisiae deletion strains, locus YOR270C, strain vph1, stronger effect = lower value 1.08 | S. cerevisiae deletion strains, locus YOR290C, strain snf2, stronger effect = lower value 1.01 | S. cerevisiae deletion strains, locus YOR316C, strain cot1, stronger effect = lower value 0.984 | S. cerevisiae deletion strains, locus YPL051W, strain arl3, stronger effect = lower value 0.984 | S. cerevisiae deletion strains, locus YPL055C, strain LGE1, stronger effect = lower value 0.959 | S. cerevisiae deletion strains, locus YPL078C, strain atp4, stronger effect = lower value 1.01 | S. cerevisiae deletion strains, locus YPL106C, strain sse1, stronger effect = lower value 1.01 | S. cerevisiae deletion strains, locus YPL240C, strain hsp82, stronger effect = lower value 1 | S. cerevisiae deletion strains, locus YPL241C, strain CIN2, stronger effect = lower value 0.99 | S. cerevisiae deletion strains, locus YPL256C, strain CLN2, stronger effect = lower value 0.985 | S. cerevisiae deletion strains, locus YPR119W, strain clb2, stronger effect = lower value 0.986 | S. cerevisiae deletion strains, locus YPR141C, strain kar3, stronger effect = lower value 0.971 | S. cerevisiae deletion strains, locus YPR163C, strain tif3, stronger effect = lower value 0.995 | S. cerevisiae deletion strains, locus YPR167C, strain met16, stronger effect = lower value 0.991 | S. cerevisiae deletion strains, strain wtn01, stronger effect = lower value 1.02 | S. cerevisiae strains, strain wild type, stronger effect = lower value 0.978
